# Source: PubChem BioAssay (several laboratories)
# Rows were chosen to be rich in hits. Some 2.1% of all compounds tested hit in one or more screens of this group.
# Ba/F3 V617F tox = reduce viability of Ba/F3 cells dependent on JAK2V617F; Ba/F3 EpoR-JAK2V617F viability, ATP luminescence; inhibition, % at 5.6 µM; 220,000 tested, 1.1% active; AID 1446;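 active = inhibition above the campaign mean plus 3 SD over all tested compounds, cut at about 24% in these data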;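 note: cytokine-independent growth of Ba/F3 cells driven by EpoR plus mutant JAK2; 0% = DMSO-treated cells and 100% = JAK inhibitor I control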
# APP transl inh = APP translation inhibition. SH-SY5Y APP 5'UTR-luciferase reporter, luminescence. inhibition, % at 2 µM. 190,000 tested, 0.82% active;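 active = inhibition above a set limit, derived from the sample mean plus 3 SD, cut at about 45% in these data; inconclusive = one replicate passes the limit while the other fails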
# IEC-6 tox-1 = IEC-6 cytotoxicity, counter-screen for KLF5 inhibitors; luminescence viability; inhibition, % at 5 µM; 290,000 tested, 0.78% active; AID 1825;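 note: 0% = plate median of test compound wells and 100% = cytotoxic reference compound wells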
# KLF5 inhibitor = suppresses KLF5 promoter-driven expression; DLD-1 KLF5 promoter-luciferase reporter, luminescence; inhibition, % at 5 µM; 290,000 tested, 0.23% active; AID 1700;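 active = inhibition above a per-plate limit of that plate's mean compound inhibition plus 3 SD, cut at about 60% in these data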;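 note: 0% = DMSO wells and 100% = LY294002 at 200 µM; higher means less KLF5 promoter-driven luciferase light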
# BaF3 parental = reduces parental Ba/F3 cell viability, JAK2V617F counter-screen; 220,000 tested, 1.1% active; inhibition, % at 5.6 µM; AID 1486; CellTiter-Glo ATP luminescence;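 active = inhibition above a per-campaign cutoff, the mean inhibition of all tested compounds plus 3 SD, cut at about 27% in these data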;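 note: 0% = DMSO wells and 100% = JAK Inhibitor I control wells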
# aSyn 5UTR inh = 5' untranslated region of α-synuclein, MLPCN primary screen. inhibition, % (tested at 7.5 µM). alpha-synuclein 5'UTR reporter, inhibitor activity. 300,000 tested, 0.82% active; in the data active = inhibition above about 60%; inconclusive = no clear call, values can overlap the other calls;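 note: H4 neuroglioblastoma cells stably carrying SNCA 5'UTR luciferase fusion; 0% = DMSO wells and 100% = positive control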
# BaF3 tox 2 = reduces parental Ba/F3 viability, JAK2V617F counter-screen; shares compounds with Ba/F3 V617F tox; CellTiter-Glo luminescence; cells kept alive by added IL-3; inhibition, % at 5.6 µM; 580 tested, 31% active; AID 1520;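 active = cell growth inhibition above the hit limit set in the earlier mutant JAK2 cell screen, cut at about 27% in these data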;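 note: plate controls were DMSO-treated cells for no effect and JAK Inhibitor I control wells for full effect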
# JAK2V617F conf = Ba/F3 EpoR-JAK2V617F viability loss, confirmation; 580 tested, 66% active; CellTiter-Glo luminescence; inhibition, % at 5.6 µM; shares compounds with Ba/F3 V617F tox;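 active = mean inhibition above the hit cutoff derived in the earlier primary screen, cut at about 25% in these data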;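 note: 0% = DMSO-treated cells and 100% = JAK inhibitor I control wells; higher means lower luminescence from reduced cell ATP and viability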
# KLF5 inh confirm = KLF5 inhibition, confirmation assay. inhibition, % at 4 µM. AID 1834. 610 tested, 79% active. DLD-1 KLF5 promoter firefly luciferase reporter, luminescence. shares compounds with KLF5 inhibitor;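 active = inhibition above a set limit taken from the earlier primary screen, cut at about 63% in these data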;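 note: 0% = DMSO wells and 100% = LY294002 at 200 µM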
# IEC-6 tox-2 = kills rat IEC-6 cells in KLF5 counter-screen; shares compounds with KLF5 inhibitor; 610 tested, 56% active; IEC-6 rat intestinal cells, viability luminescence; inhibition, % at 4 µM; in the data active = inhibition above about 23%;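 note: cells exposed to compounds for 48 hours before viability read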
# IEC-6 tox confirm = confirmation of cytotoxic compounds in rat IEC-6 intestinal epithelial cells; shares compounds with IEC-6 tox-1; IEC-6 rat intestinal epithelial viability, luminescence; inhibition, % at 5 µM; 1,900 tested, 63% active; AID 1907;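 note: 0% = vehicle and 100% = reference cytotoxic drug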
# Starred values were filed as active, the others as inactive; i = inactive; ? = inconclusive; . = no result shown. Cut-off read from the data, not from the text of the source, unless noted: active = inhibition above about 22%; inactive = the rest.
SMILES,Ba/F3 V617F tox,APP transl inh,IEC-6 tox-1,KLF5 inhibitor,BaF3 parental,aSyn 5UTR inh,KLF5 inh confirm,IEC-6 tox-2,others
Cc1noc(C)c1COc1ccc(CC(=O)NCCc2ccccn2)cc1,.,.,0,-25,.,4,.,.,
COCCNC(=O)/C(C#N)=C\c1ccc(CNC(=O)C(=O)Nc2ccc(C)c(C)c2)o1,2,-16,3,3,10,9,.,.,
COc1ccc(NC(=O)/C(Cl)=C(/Cl)S(=O)Cc2ccccc2Cl)cn1 (stereo unspecified),102*,94*,102*,107*,103*,.,111*,63*,IEC-6 tox confirm=86*
Cc1cccnc1Sc1c([N+](=O)[O-])ncn1C,-1,-2,-2,-37,4,-27,.,.,
Nc1c(C(=O)OCC2CCCO2)c2nc3ccccc3nc2n1-c1ccc2c(c1)OCCO2 (stereo unspecified),96*,-7,-8,-4,2,21,.,.,BaF3 tox 2=-5;JAK2V617F conf=-10
COc1ccc(NC(=O)/C(C#N)=C\c2cc(C)n(-c3ccc4c(c3)OCO4)c2C)cc1,30*,7,5,-10,5,-107,.,.,BaF3 tox 2=73*;JAK2V617F conf=93*
N#Cc1cn(-c2cccc(C(F)(F)F)c2)c(=O)[nH]c1=O,.,.,3,-52,.,-3,.,.,
CCCCC(=O)NC(c1ccc(Cl)cc1)c1ccc2cccnc2c1O (stereo unspecified),.,.,57*,84*,.,56,88*,66*,IEC-6 tox confirm=68*
O=C(Nc1ccc(Br)cc1)c1cccc(-n2cnnn2)c1,.,.,-1,-28,.,-18,.,.,
O=C(NC1CCCc2ccccc21)c1n[nH]c(=O)c2ccccc12 (stereo unspecified),24*,15,23*,2,-7,88*,.,.,BaF3 tox 2=9;JAK2V617F conf=42*;IEC-6 tox confirm=34*
O=C1C2CCCN2C(c2ccc(F)cc2)N1c1ccc(Cl)cc1 (stereo unspecified),42*,-14,4,-37,18,25,.,.,BaF3 tox 2=3;JAK2V617F conf=18
O=C(CCCC(=O)OCC(Cl)=C(Cl)Cl)Nc1ccccc1,5,-17,-3,0,9,-11,.,.,
COc1ccc(C(=O)Oc2ccc3c(c2)OCO3)cc1OC,6,-21,4,-6,3,-59,.,.,
COc1cc(OC)c(C(=O)OCC(=O)Nc2ccccc2Cl)cc1OC,.,.,-8,-20,.,2,.,.,
Cc1c(/C=N\NC(=O)C2COc3ccccc3O2)c2ccccc2n1C (stereo unspecified),78*,91*,80*,74*,76*,102*,82*,75*,IEC-6 tox confirm=61*
COc1ccccc1Oc1cc(-n2nc(C)cc2C)ncn1,7,-18,-2,-12,11,11,.,.,
Cc1ccc(Cl)cc1N1CCN(CC(O)COCc2ccco2)CC1 (stereo unspecified),98*,-28,6,-14,10,-15,.,.,BaF3 tox 2=-6;JAK2V617F conf=0
COc1ccc(C(=O)NN(C)c2nc(-c3ccccc3)nnc2C(F)(F)F)cc1,4,11,-3,1,12,-9,.,.,
COc1ccc(-c2cc3nc(C)n(N)c(=O)c3s2)cc1,41*,.,18,96*,26,115*,109*,36*,BaF3 tox 2=56*;JAK2V617F conf=40*
N#Cc1ncc(-c2ccc3c(c2)OCCOCCOCCOCCOCCO3)nc1C#N,34*,21,32*,33,-3,16,.,.,BaF3 tox 2=-3;JAK2V617F conf=43*;IEC-6 tox confirm=12
Nc1ccc(Nc2nc(-c3cc4ccccc4oc3=O)cs2)cc1,84*,-95,-10,-77,14,-200,.,.,BaF3 tox 2=77*;JAK2V617F conf=99*
O=C(NNC1=NCCC1)C1CC1,0,-10,8,-10,0,9,.,.,
CC1=CC(C)C2(CO)COC(c3ccccc3O)C1C2C (stereo unspecified),58*,3,-3,11,3,-12,.,.,BaF3 tox 2=-5;JAK2V617F conf=1
O=C1[C@@H]2Cc3c([nH]c4ccccc34)C(c3ccc([N+](=O)[O-])cc3)N2C(=O)CN1C1CC1 (stereo partly specified),.,.,80*,69*,.,-34,75*,45*,IEC-6 tox confirm=50*
COC(=O)Cn1c(=O)c2c(nc3n2CCCN3CCc2ccccc2)n(C)c1=O,.,.,5,-26,.,18,.,.,
SMILES,Ba/F3 V617F tox,APP transl inh,IEC-6 tox-1,KLF5 inhibitor,BaF3 parental,aSyn 5UTR inh,KLF5 inh confirm,IEC-6 tox-2,others
O=C(Cc1n[nH]c(=O)c2ccccc12)OCC(=O)c1ccc2c(c1)OCCO2,83*,95*,89*,77*,82*,80*,65*,72*,IEC-6 tox confirm=60*
O=[N+]([O-])c1ccc(O)c(-c2cc(C(F)(F)F)nc(-c3ccccc3)n2)c1,.,.,13,82*,.,90*,86*,41*,
CC1CCCCC1NC(=O)NC(=O)CCl (stereo unspecified),19,-16,-9,14,-4,-27,.,.,
O=C(Nc1nc2ccccc2n1CCN1CCOCC1)c1ccccc1,.,.,-2,-15,.,-6,.,.,
CCN(CC)c1ccc2c(cc1=O)[C@@H](NC)CCc1cc(OC)c(OC)c(OC)c1-2,.,.,85*,70*,.,107*,92*,81*,IEC-6 tox confirm=76*
COc1cccc(N(C(=O)CCl)C(C(=O)NCCc2ccccc2)c2cccs2)c1 (stereo unspecified),99*,4,87*,2,4,-112,.,.,BaF3 tox 2=21;JAK2V617F conf=99*;IEC-6 tox confirm=41*
CCn1c2ccccc2c2cc(NC(=O)c3cc(OC)c(OC)c(OC)c3)ccc21,87*,8,92*,83*,86*,-23,89*,86*,IEC-6 tox confirm=89*
CCOC(=O)NN=C1CN(S(=O)(=O)c2ccc(C)cc2)C1,.,.,-4,15,.,-19,.,.,
CCCCSc1nc2sc3c(c2c(=O)n1-c1ccccc1)CCN(C)C3,.,.,-3,-30,.,3,.,.,
COc1ccc(N(C(=O)CCl)C(C(=O)NCCc2ccccc2)c2cccs2)cc1Cl (stereo unspecified),101*,-2,78*,1,-2,16,.,.,BaF3 tox 2=25;JAK2V617F conf=99*;IEC-6 tox confirm=42*
Cc1cc(C)n(-c2nc3ccccc3c(=O)n2OCC(=O)N(C)C)n1,-1,3,1,-15,4,5,.,.,
COc1cccc(C2=NN(C(=O)c3ccco3)C(c3ccco3)C2)c1 (stereo unspecified),.,.,-2,-17,.,-32,.,.,
Nc1ncnc2c1ncn2[C@H]1C[C@H](O)[C@@H](COP(=O)(O)O)O1,6,11,-6,75*,11,9,-3,7,
CN1CCCN(C(=O)c2cccc(Cl)c2)CC1,.,.,4,1,.,12,.,.,
CN(c1ccccc1)S(=O)(=O)c1ccc(C(=O)Nc2nnc(C3CC3)o2)cc1,2,-6,14,25,7,54,.,.,
COCCNC(=O)c1c[nH]c2ccc(S(=O)(=O)N3CCc4ccccc43)cc2c1=O,67*,3,6,-1,13,?,.,.,BaF3 tox 2=83*;JAK2V617F conf=86*
CCN1C/C(=C/c2ccc(OC)c(O)c2)C(=O)/C(=C/c2ccc(OC)c(O)c2)C1,52*,88*,32*,27,-5,116*,.,.,BaF3 tox 2=13;JAK2V617F conf=98*;IEC-6 tox confirm=42*
CCC(C)NC(=O)C1CCN(S(=O)(=O)c2cc([N+](=O)[O-])ccc2Cl)CC1 (stereo unspecified),-1,.,-2,10,1,-23,.,.,
O=C(Oc1ccc(Cl)c2cccnc12)N1CCOCC1,-2,3,-3,15,1,-6,.,.,
